This note sets out measurements from PubChem BioAssay (Tox21).

Records with an inconclusive call do not appear. Activity calls are given as the source filed them. The call rests on the fitted dose curve; in most records, active means well fitted curve in the direction sought with a large enough effect in the repeat runs; inconclusive means weak or mixed curves; inactive means no such curve, though single readings can be large; an effect the other way counts as inactive or inconclusive.
Further: nearly all actives have a fitted effect of over 50% in size.
On the % scale 0 is the no-effect control and ±100 the full control effect.

Tested on in the first test: not listed separately
As to the kind of experiment: qHTS assay to identify small molecule antagonists of the retinoid-related orphan receptor gamma (ROR-gamma) signaling pathway - cell viability counter screen (AID 1159520). To be noted: Tet-on RORgamma CHO cells viability, ATP luminescence, 16 h; series mostly up to 92.4 µM; activity, negative = cytotoxicity: at the top concentration. An outline of the steps: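 Tet-on ROR gamma CHO cells (1,000/well) were plated 4 hr, given compounds in DMSO for 2 hr at 37 C, then induced with 1 uM final doxycycline for 16 hr. Viability was read as ATP by CellTiter-Glo luminescence after 30 min.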
(In qHTS, concentration-response curves come from the screen itself.)
With `CC1=NN(c2cccc(S(=O)(=O)O)c2)C(=O)C1`, the “activity, negative = cytotoxicity” value is 1.14% (inactive).

`Cc1onc(-c2c(Cl)cccc2Cl)c1C(=O)Cl`: the “activity, negative = cytotoxicity” value was -4.74% [at 42.5 µM] (inactive).

`N[C@H](C(=O)O)[C@@H](O)c1ccc(O)c(O)c1`: the “activity, negative = cytotoxicity” value is 1.53% [at 42.5 µM] (inactive).

On to `C1CCC2=NCCCN2CC1`, for which the “activity, negative = cytotoxicity” value was -6.02% (inactive).

In the case of `CC(C#N)(CCC(=O)O)N=NC(C)(C#N)CCC(=O)O` (stereo unspecified), the “activity, negative = cytotoxicity” value was 6.41% (inactive).

In the case of `C=CN1CCCCCC1=O`, the “activity, negative = cytotoxicity” value was 0.885% (inactive).

`CC[N+](CC)(CC)CCOc1cccc(OCC[N+](CC)(CC)CC)c1OCC[N+](CC)(CC)CC`: the “activity, negative = cytotoxicity” value is -0.703% [at 42.5 µM] (inactive).

As to `CC(C)(N)C#N`, the “activity, negative = cytotoxicity” value is 3.63% (inactive).

Take `OCCCCCO`: the “activity, negative = cytotoxicity” value is 2.59% (inactive).

For the molecule `C=CCOCC(O)CO` (stereo unspecified), the “activity, negative = cytotoxicity” value is 7.9% (inactive).

For `CC(=O)O[C@@]12CO[C@@H]1C[C@H](O)[C@@]1(C)C(=O)[C@H](O)C3=C(C)[C@@H](OC(=O)[C@H](O)[C@@H](NC(=O)OC(C)(C)C)c4ccccc4)C[C@@](O)([C@@H](OC(=O)c4ccccc4)[C@H]21)C3(C)C`, the “activity, negative = cytotoxicity” value is -1.5% [at 42.5 µM] (inactive).

Turning to `CC(C)(C)C(=O)c1ccccc1`, the “activity, negative = cytotoxicity” value is -6.2% (inactive).

Regarding `CCN[C@H]1C[C@H](C)S(=O)(=O)c2sc(S(N)(=O)=O)cc21`, the “activity, negative = cytotoxicity” value is -0.273% [at 42.5 µM] (inactive).

As for `C[N+]12CCC(CC1)C(OC(=O)C(O)(c1ccccc1)c1ccccc1)C2` (stereo unspecified), the “activity, negative = cytotoxicity” value was 11% [at 42.5 µM] (inactive).

As for `c1coc(CNc2ncnc3nc[nH]c23)c1`, the “activity, negative = cytotoxicity” value was 1.82% (inactive).

Turning to `NC(=O)Cc1cccc2ccccc12`, the “activity, negative = cytotoxicity” value is -7.93% (inactive).

For `CCCn1cc[n+](C)c1C`, the “activity, negative = cytotoxicity” value is -2.15% (inactive).

For the molecule `O=C(c1ccccc1)C1(O)CCCCC1`, the “activity, negative = cytotoxicity” value is 2.97% (inactive).

With `Nc1ccncc1N`, the “activity, negative = cytotoxicity” value is 1.02% [at 42.5 µM] (inactive).

On to `C=COC(=O)C(C)(CC)CCC(C)C` (stereo unspecified), for which the “activity, negative = cytotoxicity” value was 2.83% (inactive).

On to `CC(=O)Oc1cccc(C)c1`, for which the “activity, negative = cytotoxicity” value is 5.73% [at 42.5 µM] (inactive).

Regarding `CN(C)CCCN(C)CCCN(C)C`, the “activity, negative = cytotoxicity” value is 1.42% (inactive).

Regarding `O=S(=O)(O)c1cc(O)c(O)c(S(=O)(=O)O)c1`, the “activity, negative = cytotoxicity” value is 5.22% (inactive).

As for `Cc1ncc(COP(=O)(O)O)c(C=O)c1O`, the “activity, negative = cytotoxicity” value is 6.17% [at 42.5 µM] (inactive).

Take `O=CN(CCO)CCO`: the “activity, negative = cytotoxicity” value was 2% (inactive).

For the molecule `CCCc1ncc(C[n+]2ccccc2C)c(N)n1`, the “activity, negative = cytotoxicity” value is -1.03% [at 42.5 µM] (inactive).

For the molecule `CC1=NS(=O)(=O)c2cc(Cl)ccc2N1`, the “activity, negative = cytotoxicity” value is 5.51% [at 42.5 µM] (inactive).

Take `CCOCC(C)O` (stereo unspecified): the “activity, negative = cytotoxicity” value was 7.83% (inactive).

For `COc1ccnc(CS(=O)c2nc3cc(OC(F)F)ccc3[nH]2)c1OC` (stereo unspecified), the “activity, negative = cytotoxicity” value is 7.18% (inactive).

Consider `C=C(C)C(=O)OCC(O)CO` (stereo unspecified), for which the “activity, negative = cytotoxicity” value is -2.24% [at 42.5 µM] (inactive).

With `CCN(C=O)CC`, the “activity, negative = cytotoxicity” value is 0.251% (inactive).

Take `C[C@@H]1CCC[C@H](C)N1`: the “activity, negative = cytotoxicity” value is 2.82% [at 42.5 µM] (inactive).

Turning to `COc1cc(-c2ccc(=O)[nH]n2)ccc1OC(F)F`, the “activity, negative = cytotoxicity” value was -3.16% [at 42.5 µM] (inactive).

Take `CC(C)(CCC(=O)O)C(=O)O`: the “activity, negative = cytotoxicity” value was 2.62% (inactive).

As for `Cc1ccc(C(=O)Nc2ccc(S(=O)(=O)O)c3cc(S(=O)(=O)O)cc(S(=O)(=O)O)c23)cc1NC(=O)c1cccc(NC(=O)Nc2cccc(C(=O)Nc3cc(C(=O)Nc4ccc(S(=O)(=O)O)c5cc(S(=O)(=O)O)cc(S(=O)(=O)O)c45)ccc3C)c2)c1`, the “activity, negative = cytotoxicity” value is 1.51% [at 42.5 µM] (inactive).

With `Cc1nc(C2CCCCC2)c(-c2ccc(S(N)(=O)=O)c(F)c2)o1`, the “activity, negative = cytotoxicity” value was -6.21% [at 42.5 µM] (inactive).

Regarding `COc1cc(C)nc(-n2nc(C)cc2OC)n1`, the “activity, negative = cytotoxicity” value was 4.46% [at 42.5 µM] (inactive).

Consider `Cc1coc2ccccc2c1=O`, for which the “activity, negative = cytotoxicity” value is 0.85% [at 42.5 µM] (inactive).

The target of the next test is Nuclear receptor ROR-gamma (Homo sapiens) (UniProt P51449). As to the kind of experiment: qHTS assay to identify small molecule antagonists of the retinoid-related orphan receptor gamma (ROR-gamma) signaling pathway (AID 1159521;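 further: CHO cells with doxycycline inducible ROR-gamma driving an RORE luciferase reporter; top concentration of the series differs between compounds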). Conditions: Tet-on RORgamma CHO cells, RORE-luciferase, 16 h; series mostly up to 92.4 µM; activity change, negative = inhibition: at the top concentration. An outline of the steps: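 CHO Tet-on RORγ, RORE-luc reporter. Cpd 2 h pre-incubation, then dox hyclate 1 uM final, 16 h, 37 C/5% CO2. ONE-Glo luminescence; decrease = antagonist.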
As to `CC1=NN(c2cccc(S(=O)(=O)O)c2)C(=O)C1`, the “activity change, negative = inhibition” value was -26.1% (inactive).

Turning to `Cc1onc(-c2c(Cl)cccc2Cl)c1C(=O)Cl`, the “activity change, negative = inhibition” value was -6.46% [at 42.5 µM] (inactive).

With `N[C@H](C(=O)O)[C@@H](O)c1ccc(O)c(O)c1`, the “activity change, negative = inhibition” value is 18.3% [at 42.5 µM] (inactive).

As to `C1CCC2=NCCCN2CC1`, the “activity change, negative = inhibition” value was 4.18% (inactive).

Regarding `CC(C#N)(CCC(=O)O)N=NC(C)(C#N)CCC(=O)O` (stereo unspecified), the “activity change, negative = inhibition” value is 1.94% (inactive).

Take `C=CN1CCCCCC1=O`: the “activity change, negative = inhibition” value is 7.5% (inactive).

Turning to `CC[N+](CC)(CC)CCOc1cccc(OCC[N+](CC)(CC)CC)c1OCC[N+](CC)(CC)CC`, the “activity change, negative = inhibition” value is 5.38% [at 42.5 µM] (inactive).

For the molecule `CC(C)(N)C#N`, the “activity change, negative = inhibition” value was 1.76% (inactive).

Consider `OCCCCCO`, for which the “activity change, negative = inhibition” value was 6.75% (inactive).

Turning to `C=CCOCC(O)CO` (stereo unspecified), the “activity change, negative = inhibition” value was 1.48% (inactive).

With `CC(=O)O[C@@]12CO[C@@H]1C[C@H](O)[C@@]1(C)C(=O)[C@H](O)C3=C(C)[C@@H](OC(=O)[C@H](O)[C@@H](NC(=O)OC(C)(C)C)c4ccccc4)C[C@@](O)([C@@H](OC(=O)c4ccccc4)[C@H]21)C3(C)C`, the “activity change, negative = inhibition” value was -37.3% [at 42.5 µM] (inactive).

Consider `CC(C)(C)C(=O)c1ccccc1`, for which the “activity change, negative = inhibition” value is -2.95% (inactive).

Turning to `CCN[C@H]1C[C@H](C)S(=O)(=O)c2sc(S(N)(=O)=O)cc21`, the “activity change, negative = inhibition” value was 1.72% [at 42.5 µM] (inactive).

As to `C[N+]12CCC(CC1)C(OC(=O)C(O)(c1ccccc1)c1ccccc1)C2` (stereo unspecified), the “activity change, negative = inhibition” value is 14.9% [at 42.5 µM] (inactive).

For `c1coc(CNc2ncnc3nc[nH]c23)c1`, the “activity change, negative = inhibition” value was 14.6% (inactive).

`NC(=O)Cc1cccc2ccccc12`: the “activity change, negative = inhibition” value was 16.4% (inactive).

Regarding `CCCn1cc[n+](C)c1C`, the “activity change, negative = inhibition” value is -3.31% (inactive).

With `O=C(c1ccccc1)C1(O)CCCCC1`, the “activity change, negative = inhibition” value was 6.31% (inactive).

On to `Nc1ccncc1N`, for which the “activity change, negative = inhibition” value was -1.33% [at 42.5 µM] (inactive).

With `C=COC(=O)C(C)(CC)CCC(C)C` (stereo unspecified), the “activity change, negative = inhibition” value is 15.9% (inactive).

Take `CC(=O)Oc1cccc(C)c1`: the “activity change, negative = inhibition” value is 48.6% [at 42.5 µM] (inactive).

`CN(C)CCCN(C)CCCN(C)C`: the “activity change, negative = inhibition” value was 2.12% (inactive).

As to `O=S(=O)(O)c1cc(O)c(O)c(S(=O)(=O)O)c1`, the “activity change, negative = inhibition” value was 10.9% (inactive).

For the molecule `Cc1ncc(COP(=O)(O)O)c(C=O)c1O`, the “activity change, negative = inhibition” value was -0.758% [at 42.5 µM] (inactive).

Consider `O=CN(CCO)CCO`, for which the “activity change, negative = inhibition” value was 20% (inactive).

`CCCc1ncc(C[n+]2ccccc2C)c(N)n1`: the “activity change, negative = inhibition” value is -0.25% [at 42.5 µM] (inactive).

`CC1=NS(=O)(=O)c2cc(Cl)ccc2N1`: the “activity change, negative = inhibition” value is 24.4% [at 42.5 µM] (inactive).

On to `CCOCC(C)O` (stereo unspecified), for which the “activity change, negative = inhibition” value was 7.35% (inactive).

As for `COc1ccnc(CS(=O)c2nc3cc(OC(F)F)ccc3[nH]2)c1OC` (stereo unspecified), the “activity change, negative = inhibition” value is -19% (inactive).

Regarding `C=C(C)C(=O)OCC(O)CO` (stereo unspecified), the “activity change, negative = inhibition” value is 25% [at 42.5 µM] (inactive).

Regarding `CCN(C=O)CC`, the “activity change, negative = inhibition” value is 14.4% (inactive).

Turning to `C[C@@H]1CCC[C@H](C)N1`, the “activity change, negative = inhibition” value is 48% [at 42.5 µM] (inactive).

As to `COc1cc(-c2ccc(=O)[nH]n2)ccc1OC(F)F`, the “activity change, negative = inhibition” value is 15.9% [at 42.5 µM] (inactive).

In the case of `CC(C)(CCC(=O)O)C(=O)O`, the “activity change, negative = inhibition” value was -2.6% (inactive).

In the case of `Cc1ccc(C(=O)Nc2ccc(S(=O)(=O)O)c3cc(S(=O)(=O)O)cc(S(=O)(=O)O)c23)cc1NC(=O)c1cccc(NC(=O)Nc2cccc(C(=O)Nc3cc(C(=O)Nc4ccc(S(=O)(=O)O)c5cc(S(=O)(=O)O)cc(S(=O)(=O)O)c45)ccc3C)c2)c1`, the “activity change, negative = inhibition” value is 18.5% [at 42.5 µM] (inactive).

With `Cc1nc(C2CCCCC2)c(-c2ccc(S(N)(=O)=O)c(F)c2)o1`, the “activity change, negative = inhibition” value is -2.42% [at 42.5 µM] (inactive).

Turning to `COc1cc(C)nc(-n2nc(C)cc2OC)n1`, the “activity change, negative = inhibition” value was 5.58% [at 42.5 µM] (inactive).

For the molecule `Cc1coc2ccccc2c1=O`, the “activity change, negative = inhibition” value is -0.145% [at 42.5 µM] (inactive).
